# Hits are enriched below; roughly 2.7% of the tested compounds scored in any of these assays.
# IP6K1 inhibitor = IP6K1 kinase inhibition; activity change, % (series mostly up to about 58 µM); Q92551; AID 1645851; 140,000 compounds, 0.81% hits; IP6K1 kinase, ADP-Glo luminescence, 2 h; stronger effect = lower value; in the data active = activity change below about -25%; note: % is set by controls: 0 for no effect and ±100 for the full control effect
#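 ADP-Glo luminescence measures ADP made by human IP6K1 during a 2 h RT reaction with ATP/IP6 (mix at 1.3 mM/130 uM); top library doses 57.5 and 19.1 uM final.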
# KDM5B inhibitor = inhibitors of human KDM5B histone demethylase. KDM5B demethylase, FDH-coupled NADH fluorescence (FDH is formaldehyde dehydrogenase). Potency, µM (titrated, usually from 57.7 µM), hits mostly inhibitors. 220,000 compounds, 2.6% hits. AID 1347165; active = well fitted inhibition curve with a large enough effect; inconclusive = small, poorly fitted or top-dose-only effect; inactive = no such curve, though single readings can be large or run the other way; note: potency is the fitted concentration of half-maximal effect; 0% is about no effect; nearly all actives have a fitted effect of over 70% in size
# Target sequence (Q9UGL1 whole entry, looked up): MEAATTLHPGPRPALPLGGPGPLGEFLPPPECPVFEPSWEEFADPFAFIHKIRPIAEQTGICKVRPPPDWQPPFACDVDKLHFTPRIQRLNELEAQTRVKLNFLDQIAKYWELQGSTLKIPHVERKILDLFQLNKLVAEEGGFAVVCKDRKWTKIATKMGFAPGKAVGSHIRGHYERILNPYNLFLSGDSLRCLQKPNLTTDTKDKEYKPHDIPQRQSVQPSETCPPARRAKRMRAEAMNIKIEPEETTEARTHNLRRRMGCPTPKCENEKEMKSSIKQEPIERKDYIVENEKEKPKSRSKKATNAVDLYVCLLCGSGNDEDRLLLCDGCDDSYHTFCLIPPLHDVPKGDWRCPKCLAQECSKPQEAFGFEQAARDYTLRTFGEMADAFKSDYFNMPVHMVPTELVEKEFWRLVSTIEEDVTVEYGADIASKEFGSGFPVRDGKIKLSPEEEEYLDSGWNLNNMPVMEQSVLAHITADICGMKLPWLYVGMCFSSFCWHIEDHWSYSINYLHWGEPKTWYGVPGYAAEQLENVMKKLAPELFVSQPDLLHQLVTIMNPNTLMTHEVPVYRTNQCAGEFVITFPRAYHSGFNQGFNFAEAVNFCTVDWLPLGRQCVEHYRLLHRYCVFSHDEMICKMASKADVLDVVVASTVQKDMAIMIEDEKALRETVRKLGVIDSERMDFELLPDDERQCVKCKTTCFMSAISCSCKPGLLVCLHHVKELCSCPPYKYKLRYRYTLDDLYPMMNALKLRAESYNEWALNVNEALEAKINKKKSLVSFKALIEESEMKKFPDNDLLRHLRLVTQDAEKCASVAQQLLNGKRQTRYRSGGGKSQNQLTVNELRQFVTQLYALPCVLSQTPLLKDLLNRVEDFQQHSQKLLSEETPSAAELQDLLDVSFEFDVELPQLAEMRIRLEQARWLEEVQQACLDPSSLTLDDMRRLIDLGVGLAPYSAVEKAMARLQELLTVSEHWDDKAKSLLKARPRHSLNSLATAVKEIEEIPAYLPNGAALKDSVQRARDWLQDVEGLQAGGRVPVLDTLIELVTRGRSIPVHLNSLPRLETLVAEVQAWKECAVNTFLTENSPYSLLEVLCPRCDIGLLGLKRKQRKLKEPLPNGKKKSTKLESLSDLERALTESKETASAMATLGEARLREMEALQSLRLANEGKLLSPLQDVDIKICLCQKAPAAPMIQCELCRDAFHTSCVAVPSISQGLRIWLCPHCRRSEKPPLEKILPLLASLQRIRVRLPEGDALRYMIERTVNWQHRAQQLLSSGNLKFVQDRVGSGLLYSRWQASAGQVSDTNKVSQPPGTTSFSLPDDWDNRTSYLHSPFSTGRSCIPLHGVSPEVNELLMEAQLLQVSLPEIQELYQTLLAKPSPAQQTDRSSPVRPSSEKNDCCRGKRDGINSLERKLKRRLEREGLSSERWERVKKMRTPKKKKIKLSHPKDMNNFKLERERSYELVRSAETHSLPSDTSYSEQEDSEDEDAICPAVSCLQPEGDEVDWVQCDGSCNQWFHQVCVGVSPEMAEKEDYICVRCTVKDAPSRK
#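 Compound dilutions met 200 nM (final) KDM5BΔAP for 10 min at room temperature before substrate addition. The substrate mix held 12.5 µM H3K4me3 with cofactors 25 µM α-ketoglutarate and 50 µM Fe²⁺. NADH signal gain over 30 min defined activity.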
# * marks the source's active call; other numbers are inactive results; i = inactive; ? = inconclusive; / = no result given.
SMILES,IP6K1 inhibitor,KDM5B inhibitor
COc1ccc(CC(=O)N2CCC3(CC2)CN(c2ncccn2)CC3CO)cc1 (stereo unspecified),16,?
CCCc1noc(-c2cccn3c(CNC(=O)Cc4cccc(OC)c4)nnc23)n1,0,i
NC(=O)NCCC(=O)N1CCc2onc(-c3cccc4ccccc34)c2C1,-6,25µM*
COc1ccc(-c2cc(N3CCCC(NC(=O)c4cccc5[nH]ccc45)C3)n[nH]2)cc1 (stereo unspecified),2,25µM*
COc1ccc(NC(=O)Cc2c[nH]c3ncc(-c4ccccc4C)cc23)cc1,-21,?
Cc1nc2ccccc2c(=O)n1-c1ccc(NC(=O)c2ccccc2[N+](=O)[O-])cc1,25,i
COCc1ccc2c(c1)c(OC(C)(C)C(=O)NC(C)C)nn2Cc1cccc(OC)c1,-8,35µM*
O=C(NCc1cccs1)C1CCCN1c1nc2ncccc2o1 (stereo unspecified),-5,i
N#Cc1cccc(-c2cn3c(n2)N(C(=O)c2ccccc2F)CCC3)c1,5,20µM*
O=[S+]([O-])(NC1CCN(Cc2cccc(-c3ccc(F)c(F)c3)c2)CC1)c1ccccc1,12,/
CC(Sc1nc(CN2CCOCC2)nc2ccccc12)C(=O)c1ccccc1 (stereo unspecified),/,i
COc1ccc(-c2nc(CSCC(=O)N3c4ccccc4CC3C)co2)cc1 (stereo unspecified),/,i
COc1cc(C)c2c(c1C)C[C@H]([C@H](C)C(=O)O)CC2,7,i
CCc1noc(-c2cccn3c(CNC(=O)C4CCC4)nnc23)n1,-2,25µM*
Cc1cc(C)cc(C(=O)NCCn2ccn3nc(-c4ccc(C)cc4C)cc3c2=O)c1,-1,22µM*
CC(C)c1ccc2c(c1)-c1ccccc1S(=O)(=O)N2CC(=O)NCc1ccco1,/,i
Cc1nnc([C@@H]2CC(F)(F)CN2C(=O)c2cccc3[nH]ccc23)o1,14,28µM*
COc1ccc(C(=O)N2CCCC3(C2)Nc2cccnc2NC3=NC2CCCC2)cn1 (stereo unspecified),1,?
O=C(NCCc1ccccc1)N1CC(Oc2ccccc2-c2nc(-c3ccccc3)no2)C1,17,25µM*
O=C(c1cccc2[nH]ccc12)N1CCCC(n2cc(-c3nc(C4CC4)no3)nn2)C1 (stereo unspecified),1,?
O=C(COC(=O)c1ccc(F)cc1[N+](=O)[O-])c1ccc(Br)cc1,/,i
OCc1cccc(N=Cc2ccc(Cl)cc2Cl)c1,/,i
O=Cc1ccc(OCC2CC2)c2ccccc12,/,i
COC[C@@H]1CCCN1Cc1cn(-c2ccccc2)nc1-c1ccc(OC)cc1F,3,i
c1cc(CN2CCc3c(sc4ncnc(N5CCCC5)c34)C2)ccn1,-8,25µM*
SMILES,IP6K1 inhibitor,KDM5B inhibitor
CCOc1ccc(S(=O)(=O)Nc2ccc(-c3ccc(N4CCC(C)CC4)nn3)cc2)cc1,/,i
O=C(NCCCO)c1ccc2c(c1)C1(CCN(CC3CC3)C1)CN2Cc1ccccc1 (stereo unspecified),-6,35µM*
Cc1ccnc(NC(=O)C2CC(=O)N(c3n[nH]c4cccc(F)c34)C2)c1 (stereo unspecified),3,i
O=C(NCc1ccc(F)cc1F)c1cc2n(n1)CC(c1ccc3c(c1)OCO3)OC2 (stereo unspecified),5,28µM*
COc1ccccc1C(=O)Nc1cc(C2CC2)nn1-c1ccccc1,-6,/
Cn1c(CCC(=O)N2CCOCC2)nc2cc(S(=O)(=O)N3CCCC3)ccc21,1,i
COc1ccc(C)cc1C(C)NC(=O)c1cc(=O)[nH]c2ccccc12 (stereo unspecified),/,i
COc1cccc(-c2ccc3c(n2)CN(Cc2ccc(F)cc2)C(=O)CO3)c1,1,i
Cc1nn(-c2ccccc2)c2c1C(C)N(C1CCN(C(=O)c3ccccc3)C1)C2=O (stereo unspecified),-1,/
CSc1ccc(N/C=C/C(=O)c2cc(C)ccc2C)cc1,/,i
Cc1ccccc1C(=O)N1CCC(C(=O)N2CCC(c3ccccc3)CC2)CC1,23,/
CCc1noc(-c2cccn3c(CNC(=O)Cc4cccc(F)c4)nnc23)n1,8,25µM*
Cc1ccc(-c2nnn(CC(=O)c3c[nH]c4ccccc34)n2)cc1,/,i
O=C1NC2(CCN(C(=O)OCc3ccccc3)C2)N=C1c1ccccn1 (stereo unspecified),3,25µM*
Cc1ccc(CN2CCc3nc(C(=O)Nc4ccc(Cl)cc4)oc3CC2)cc1,-6,35µM*
Cc1ccc(NC(=O)c2cc3c(N4CCSCC4)nc(C)cn3n2)c(F)c1,9,28µM*
Cc1ncnc(N2CCN(C(=O)C3CCN(C(=O)C4CC4)CC3)CC2)c1C,18,i
Cc1cc(C(=O)CSc2n[nH]c(C(C)C)n2)c(C)n1C,/,i
COc1ccc(-c2ccc3c(n2)CN(Cc2ccccc2)C(=O)CO3)cc1F,-7,20µM*
CCC(O)c1cc2n(n1)CCN(C(=O)c1ccc(-c3ccccc3)n1C)C2 (stereo unspecified),6,i
O=C(OCc1ccccc1)N1C[C@@H](CO)[C@@H]2Oc3c(F)cccc3[C@@H]21,14,/
CC(=O)Nc1ccc2nc(SCc3ccc(Cl)cc3)sc2c1,/,i
O=C(CCCNC(=O)c1ccc(Cl)cc1)NCc1cccc(C(F)(F)F)c1,/,i
CN(C(=O)c1cccc(OC(F)F)c1)C1CCCCC1,/,i
CN(C)CCN(CC1CCCCC1)C(=O)Nc1ccc(Cl)cc1,/,i
SMILES,IP6K1 inhibitor,KDM5B inhibitor
O=C(NCc1nnc2ccc(-c3ccccc3)nn12)c1ccc(Cl)s1,-6,22µM*
Cc1cc(C)cc(C(=O)NCc2nnc3c(-c4nc(C(C)C)no4)cccn23)c1,8,22µM*
Cc1noc(-c2cn(C3CCCN(C(=O)c4cccc5[nH]ccc45)C3)nn2)n1 (stereo unspecified),1,20µM*
O=C1CCC2(CCCO2)CCN1Cc1c(F)cccc1F (stereo unspecified),13,i
CCCCCCCCCCCC(=O)N/N=C/C1CCCCC1,/,i
C[S+](=O)([O-])N1CCC(Cn2ccc3c(N4CCOCC4)nc(-c4ccc(F)cc4)cc32)CC1,11,i
O=C(C1CCN(Cc2ccccc2-c2ccccc2F)CC1)N1CCC(Cc2ccccc2)CC1,18,/
CO[C@H]1C(=O)N(C2CCN(C(=O)c3n[nH]c4ccccc34)CC2)[C@H]1c1ccncc1,18,i
Cc1ncc(CO)c(CN2CCCC23Cc2ccccc2CNC3=O)c1O (stereo unspecified),-8,79µM*
O=C(O)CC1(O)C(=O)Nc2cc(Br)ccc21 (stereo unspecified),/,i
COc1ccc2c(c1)CCc1c-2n[nH]c1C(=O)N1CCc2c(nc3cc(-c4ccccc4)[nH]n3c2=O)C1,-2,16µM*
O=C(NCc1ccccc1)C1CC(=O)N(c2n[nH]c3cccc(F)c23)C1 (stereo unspecified),-6,i
Cc1ccc(Nc2ccnc(N3CCN(C(=O)C4CC4)CC3)n2)cc1,0,/

# High-throughput results as filed in PubChem BioAssay.
